Source: PubChem
Most compounds without a hit are left out; they make up all but 1.8% or so of the library.
Tb PGK inh: inhibitors of T. brucei phosphoglycerate kinase | P07378 | PGK/GAPDH coupled, Kinase-Glo luminescence, 60 min | Potency, µM (doses to about 57.5 µM), inactives show at the top dose activity change, negative = inhibition, usual class: inhibitors | 380,000 tested, 0.043% active; also: % is scaled to controls: 0 for no effect and ±100 for the full control effect; nearly all actives have a fitted effect of over 60% in size
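Luminescent ATP detection (Kinase-Glo Plus) follows a 60-minute room-temperature incubation, with wells lacking PGK as controls. Buffer: 100 mM TEA (pH 7.6), 5 mM MgCl2, 0.01% Tween-20. Coupling enzyme GAPDH (100 nM final) supplies unstable 1,3-BPG in-well.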
Tb PFK inh-1: T. brucei PFK enzyme inhibition; O15648; T. brucei PFK, ADP-Glo luminescence; Potency, µM (doses to about 57.5 µM), inactives show at the top dose activity, negative = inhibition, most hits filed as inhibitors; 330,000 tested, 0.17% active;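 also: 0% = uninhibited 1x PFK enzyme wells and -100% = no-enzyme wells; nearly all actives have a fitted effect of over 60% in size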
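In TEA buffer at pH 8.0 with 5 mM MgCl2, enzyme (1.25 nM) converted F6P (0.5 mM) and ATP (0.1 mM) for 45 min at room temperature. ADP product was read by luciferase luminescence.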
Pin1 inh: human Pin1 inhibition; Potency, µM (top dose mostly 115 µM), for inactives: at the top dose activity, negative = inhibition, most hits filed as inhibitors; Q13526; 390,000 tested, 0.009% active; Pin1 FP peptide displacement, HiFluor488, 10 min; active = well fitted inhibition curve with a large enough effect in the polarisation, with a control signal flat, not every such curve was filed as active; inconclusive = small, poorly fitted or top-dose-only effect, or effect the other way, or a change in a side signal; inactive = no such curve, though single readings can be large or run the other way; the % refers to the polarisation; also: % is scaled to controls: 0 for no effect and ±100 for the full control effect
Target sequence (Q13526 whole entry, looked up): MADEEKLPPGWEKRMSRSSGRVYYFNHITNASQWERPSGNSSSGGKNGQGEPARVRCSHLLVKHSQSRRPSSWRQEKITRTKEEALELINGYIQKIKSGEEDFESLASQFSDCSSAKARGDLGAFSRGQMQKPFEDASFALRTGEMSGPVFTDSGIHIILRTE
GLP1R ag: GLP-1 receptor (human) agonism; P43220; HEK293 GLP-1R CRE-luciferase, luminescence, 4-6 h; cells express a hypersensitive GLP-1R form; Potency, µM (series often up to 45.6 µM), for the others: at the highest dose activation, actives largely listed as activators; 380,000 tested, 0.007% active; also: % of control where 0% means no effect
Target sequence (P43220 whole entry, looked up): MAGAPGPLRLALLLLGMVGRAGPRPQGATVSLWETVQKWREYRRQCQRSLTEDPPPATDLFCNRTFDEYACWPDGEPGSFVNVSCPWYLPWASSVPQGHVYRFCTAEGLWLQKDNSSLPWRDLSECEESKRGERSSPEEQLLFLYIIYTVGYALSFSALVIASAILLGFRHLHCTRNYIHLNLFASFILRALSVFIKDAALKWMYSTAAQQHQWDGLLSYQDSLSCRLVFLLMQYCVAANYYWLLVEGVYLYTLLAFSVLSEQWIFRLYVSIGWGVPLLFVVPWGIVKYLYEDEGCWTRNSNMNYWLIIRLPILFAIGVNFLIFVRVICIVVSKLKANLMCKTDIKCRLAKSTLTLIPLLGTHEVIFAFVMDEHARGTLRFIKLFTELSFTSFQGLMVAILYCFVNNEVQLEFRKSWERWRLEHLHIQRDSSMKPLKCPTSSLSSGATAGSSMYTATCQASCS
GLP-1R inv ag: acts as inverse agonist at human GLP-1 receptor; HEK293 GLP-1R CRE-luciferase, luminescence, 24 h; GLP-1R form is constitutively active; P43220; AID 624417; Potency, µM (top dose mostly 38.3 µM), inactives show at the top dose activity change, negative = inhibition, actives largely listed as inhibitors; 410,000 tested, 1.6% active; also: % is scaled to controls: 0 for no effect and ±100 for the full control effect; nearly all actives have a fitted effect of over 55% in size
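Stable HEK293 clone (constitutively active GLP-1R + cAMP-response luciferase); 200 cells/uL plated, 12 h pre-culture, compound 24 hr, 37 deg C/5% CO2; detection reagent 12 min RT; luminescence.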
HEK293 tox: cytotoxicity in counter-screen for GLP-1R inverse agonists; Potency, µM (top dose mostly 38.3 µM), for inactives: top-dose activity change, negative = inhibition, usual class: inhibitors; HEK293 cAMP-luciferase reporter cells, luminescence, 24 h; 410,000 tested, 0.13% active;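 also: loss of luciferase light is scored as toxicity; % is scaled to controls: 0 for no effect and ±100 for the full control effect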
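Step one: seed cells (200 cells/uL, DMEM with 10% Nu serum, 1% pen-strep). Step two: 12-hour incubation at 37 deg C. Step three: pin 23 nL compound, incubate 24 hr. Step four: add luciferase reagent, read luminescence 12 min later.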
Tb PFK KinaseGlo: inhibits T. brucei PFK measured by ATP depletion; shares compounds with Tb PFK inh-1; Tb PFK enzyme, ATP depletion, Kinase-Glo Plus luminescence; Potency, µM (top dose mostly 57.5 µM), for inactives: at the highest dose inhibition; 1,100 tested, 47% active; AID 504636; calls by dose curve; also: nearly all actives have a fitted effect of over 60% in size
Tb PFK inh-2: validation of T. brucei phosphofructokinase inhibitors; shares compounds with Tb PFK inh-1; purified T. brucei PFK, ADP-Glo luminescence, 45 min; Potency, µM (highest dose often 57.5 µM), inactives show at the highest dose activity change, negative = inhibition, most hits filed as inhibitors; 1,100 tested, 41% active; AID 504637;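 also: plate controls were full PFK enzyme control for no effect and no enzyme control for full effect; nearly all actives have a fitted effect of over 60% in size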
* = called active by the depositor; i = inactive; ? = inconclusive; . = no result given. Unless noted, calls follow the shape of the dose curve; as a rule, active = well fitted curve in the direction sought with a large enough effect; inconclusive = small, poorly fitted or top-dose-only effect, or another doubt; inactive = no such curve, though single readings can be large; an effect the other way counts as inactive or inconclusive. Potency is read from the fitted curve at half-maximal effect.

SMILES	Tb PGK inh	Tb PFK inh-1	Pin1 inh	GLP1R ag	GLP-1R inv ag	HEK293 tox	Tb PFK KinaseGlo	Tb PFK inh-2
O=C(/C=C/c1ccco1)OCC(=O)N1CCCCC1	-3%	?	-2%	14%	2%	20%	6µM*	?
CN(C)[C@@H](Cc1ccccc1)c1ccccc1	.	.	.	9%	.	.	.	.
O=C(CSc1ccc(F)cc1)Nc1ccc2c(c1)C(=O)NC2=O	i	?	-1%	6%	6%	1%	?	?
S=C(SSC(=S)N1CCCCC1)N1CCCCC1	.	.	.	-7%	.	.	.	.
O=C(CSc1nc2ccccc2s1)Nc1ccc(Cl)c(C(=O)O)c1	-1%	?	-7%	-7%	-18%	-22%	-25%	19%
CN1C(=S)SC(N(O)C(=O)Nc2ccc(Cl)c(Cl)c2)C1(C)C (stereo not drawn)	-7%	?	1%	-13%	10µM*	-2%	?	?
c1ccc2oc(-c3[nH]ncc3CN3CCC(N4CCSCC4)CC3)cc2c1	1%	5%	0%	-3%	-42%	?	.	.
Nn1c(SCC(=O)Nc2cccnc2Cl)nnc1-c1ccccc1	-1%	?	-2%	-2%	20%	13%	9.5µM*	11µM*
CCOP(=O)(C1=C(O)C(=O)C(C(C)(C)C)=CC1=O)c1ccccc1 (stereo not drawn)	5%	1%	?	-1%	-4%	-1%	.	.
Cc1occc1C(=O)NCCc1cccc(Cl)c1	-9%	-2%	-6%	5%	-12%	42%	.	.
O=C(NNC(=O)c1ccncc1)Nc1ccc([N+](=O)[O-])cc1	6%	?	-1%	5%	6%	-2%	?	?
COc1ccccc1/C=C1\SC(=S)N(NS(=O)(=O)c2ccccc2)C1=O	3%	?	0%	-2%	?	?	-27%	?
Clc1ccc(COc2ccccn2)cc1Cl	4%	17µM*	0%	-1%	-16%	-20%	12µM*	27µM*
CC(=O)[C@H]1[C@H]([C@H](O)[C@H](O)CO)O[C@](O)(C(=O)O)C[C@@H]1O	-10%	1.7µM*	0%	-1%	1%	2%	?	-16%
O=C(COc1ccc([N+](=O)[O-])cc1)Nc1cc(C(=O)O)cc(C(=O)O)c1	-10%	?	-3%	-1%	6%	19%	13µM*	27µM*
Cc1cccc(Nc2nc(N)c([N+](=O)[O-])c(NCc3ccccc3)n2)c1	-3%	-8%	-6%	?	?	?	.	.
O=C(O)c1ccc(Cl)c(S(=O)(=O)Nc2cccc(C(=O)Nc3cccc(C(F)(F)F)c3)c2)c1	-3%	?	-13%	3%	-3%	7%	?	?
Cc1ncc([N+](=O)[O-])n1CC(=O)Nc1ccc(F)c(F)c1	i	?	7%	5%	3%	5%	?	?
CCOC(=O)N1CCC(NC(=O)CCC(=O)N2CCOc3ccc(Cl)cc32)CC1	i	?	0%	3%	2%	5%	?	-21%
CN1C(=O)NC(=O)/C(=C\C=C\c2ccccc2[N+](=O)[O-])C1=O	-6%	?	-7%	19%	?	?	2%	?
CCCOC(=O)c1cccc(Nc2nc(-c3cccnc3)nc3ccccc23)c1	11%	-1%	9%	-5%	?	?	.	.
NNC(=O)c1ccc(Cl)cc1	-10%	-4%	0%	-2%	-24%	?	.	.
S=C(NCc1ccco1)N1CCN(c2cccc(Cl)c2)CC1	1%	?	21%	-1%	?	7%	24µM*	?
COc1cc(C2c3cc4c(cc3OC(NCCc3ccccc3)C2C)OCO4)cc(OC)c1OC (stereo not drawn)	11%	.	-6%	8%	?	?	.	.
O=C1c2[nH]nc(-c3ccccc3)c2C(c2ccccc2)N1c1cccc(C(F)(F)F)c1 (stereo not drawn)	-6%	.	4%	.	?	?	.	.
SMILES	Tb PGK inh	Tb PFK inh-1	Pin1 inh	GLP1R ag	GLP-1R inv ag	HEK293 tox	Tb PFK KinaseGlo	Tb PFK inh-2
CCOC(=O)NCc1ccc(Cl)c(Cl)c1	6%	30µM*	1%	7%	-17%	-7%	21µM*	?
O=c1[nH]cnc2[nH]cc(CN3CCCCC3)c12	.	.	.	-5%	.	.	.	.
Cc1ccc(C=C2C(Cl)=C(Cl)C(Cl)=C2Cl)cc1	-26%	?	?	-5%	-1%	-7%	.	.
Nc1c(/C=C2/C=CC(=O)C(O)=C2)c(=O)nc2sc(CC(=O)N3CCCCC3)nn12	?	19µM*	-2%	-7%	31%	-4%	2.7µM*	3.8µM*
CC(C)CN1C(=S)SC(C)(C)C1n1oc(=O)n(-c2ccc(Cl)cc2)c1=O (stereo not drawn)	.	27µM*	19%	-7%	?	?	3%	-4%
CCN(CC)c1ccc(NC(=O)c2cccc(C)c2)cc1S(=O)(=O)Nc1ccccc1OC	4%	-14%	10%	0%	?	4%	.	.
COc1ccc(Cl)cc1NC(=O)CCCS(=O)(=O)c1nc(-c2ccc(OC)c(OC)c2)cc(C(F)(F)F)n1	-8%	.	16%	.	?	?	.	.
N#Cc1c(N)nc2c(c1N)CC(CCl)O2 (stereo not drawn)	0%	?	-11%	12%	9%	23%	9%	3%
CC[C@]1(O)CC[C@H]2[C@@H]3CCC4=CCCC[C@@H]4[C@H]3CC[C@@]21C	.	.	.	9%	.	.	.	.
Cc1ccc(C(=O)NCc2ccc(Cl)c(Cl)c2)o1	-5%	11µM*	-3%	12%	?	-10%	6.7µM*	24µM*
CCOC(=O)C(C(=O)OCC)C(Nc1ccc(Br)cc1)c1ccccc1 (stereo not drawn)	i	-11%	2%	-26%	?	?	.	.
Cc1cc(NS(=O)(=O)c2ccc(NC(=O)COc3ccc(Br)cc3)cc2)nc(C)n1	1%	?	-3%	-2%	-1%	1%	8.5µM*	24µM*
Cc1ccn(-c2cc(O)c(-n3ccc(C)n3)cc2O)n1	5%	?	0%	9%	20%	0%	-14%	?
CN(C)c1ccc(NC(=S)c2ccc3ccccc3n2)cc1	-2%	?	3%	-4%	25%	3%	9.5µM*	9.5µM*
CCc1nnc(NS(=O)(=O)c2ccc(NC(=S)NC(=O)/C=C/c3ccc(OC)cc3)cc2)s1	?	?	-13%	0%	16%	-4%	?	?
Nc1ccc2nc(-c3cccc(-c4nc5ccc(N)cc5[nH]4)c3)[nH]c2c1	2%	?	?	0%	9%	-4%	5%	1%
